Inconclusive results are not listed. Entries that show only a call come without a potency. Active and inactive are the calls of the source. Calls come from the whole dose curve; as a rule, active = well fitted inhibition curve with a large enough effect; inconclusive = small, poorly fitted or top-dose-only effect; inactive = no such curve, though single readings can be large or run the other way.

For 40 compounds, Potency results are on record in PubChem BioAssay AID1508621 (National Center for Advancing Translational Sciences (NCATS), 2021).
Potency is the fitted concentration of half-maximal effect.

The experiment is described as follows: Confirmatory qHTS for Identification of Small Molecule Inhibitors of Huntingtin Promoter Activity. Note: nearly all actives have a fitted effect of over 65% in size. Particulars: HEK293 HTT promoter firefly luciferase reporter, 24 h; series mostly up to 57.5 µM. The source says:
Assay Provider: Russell L. Margolis M.D.
Department Neurology, Johns Hopkins University School of Medicine, Baltimore, MD
Huntington's Disease (HD) is a neurodegenerative disorder caused by a CAG repeat expansion in exon 1 of huntingtin (HTT). While there are currently no disease-modifying treatments for HD, recent efforts have focused on development of nucleotide-based therapeutics to lower HTT expression. As an alternative to siRNA or oligonucleotide methods, we hypothesized that suppression of HTT expression might be accomplished by small molecules that either (1) directly decrease HTT expression by suppressing HTT promoter activity or (2) indirectly decrease HTT expression by increasing the promoter activity of HTT-AS, the gene antisense to HTT that appears to inhibit expression of HTT.
We developed and employed a high throughput screen for modifiers of HTT and HTT-AS promoter activity using luminescent reporter HEK293 cells; of the 52,041 compounds tested, we identified 898 replicable hits. We used a rigorous stepwise approach to assess compound toxicity and the capacity of the compounds to specifically lower huntingtin protein in 5 different cell lines, including HEK293 cells, HD lymphoblastoid cells, mouse primary neurons, HD iPSCs differentiated into cortical-like neurons, and HD hESCs. We found no compounds which were able to lower huntingtin without lowering cell viability in all assays, though the potential efficacy of a few compounds at non-toxic doses could not be excluded.
SEQUENCE No. (1, 2, 3, etc.); […] (e.g., Cells, Incubation, Reagent, etc.); VALUE and DESCRIPTION.
1; Reagent; 4 uL; 2,500 Hek293 luciferase reporter cells per wells
3; Compound; 23 nL; Control inhibitor / compound library
5; Reagent; 2.5 uL; Firefly Luc reagent; Dual-Glo Luciferase Reporter Assay System (Promega)
6; Time; 10 min; room temperature incubation
7; Detection; Luminescence; FLuc
NOTES (numbers refer to sequence above)
1; High-throughput screening, measuring luminescence from a Hek293 luciferase reporter, was performed in 1,536 well white-walled tissue-culture treated plates. 2,500 cells were plated in 4 uL of Opti-MEM per well using a Multidrop Combi Reagent Dispenser (ThermoFisher).
2; Assay plates were cultured for 24 hours.
3; Control inhibitor (PTC124; final concentration of 50 uM) and compound library (at final concentrations of 460 nM - 57.5 uM) were added to the assay plate using the Kalypsis Pintool Robotic System equipped with 1536 pinheads.
4; Cells were then incubated for 24 hours at 37C prior to luminescence measurements.
5; In all cases, luminescence was measured using the Dual-Glo Luciferase Reporter Assay System (Promega) following the manufacturer's instructions.
6; Room temperature incubation.
7; Luminescence signal was obtained using the PerkinElmer ViewLux plate reader. Results were normalized to vehicle control (0% activity) and zero RLU (-100% activity).
Background: In qHTS, concentration-response curves come from the screen itself.
For `Cc1cc(C)cc(NC(=O)Nc2cccs2)c1`, the Potency result is “inactive”.
In the case of `O=S(=O)(c1ccc(-c2csc(=Nc3ccc(OC(F)(F)Cl)cc3)n2CCCO)cc1)N1CCCC1` it was 1.9 µM (active); in that of `CC(=O)N1CCc2c(sc(NC(=O)CSc3ccccc3)c2-c2nc3ccccc3s2)C1`, 26.9 µM (active); in that of `COc1ccccc1C1CC(=O)NC(C)=C1C(=O)OC1CCCCCC1` (stereo not given), “inactive”.
`COc1ccc(-c2nnc(C3CCN(C(=O)c4ccccc4F)CC3)o2)cc1`: the Potency result is “inactive”.
In the case of `CC(C)OCc1cc(CN2CCN(c3cccc(C(F)(F)F)c3)CC2)c(O)c2ncccc12` it was 9.53 µM (active).
In the case of `CC=C1NC(=O)[C@H]2CSSCCC=C[C@H](CC(=O)N[C@H](C(C)C)C(=O)N2)OC(=O)[C@H](C(C)C)NC1=O` it was “inactive”.
Consider `CCOC(=O)C1CCN(C(=O)Cn2c(-c3cccs3)cc3cc(Cl)ccc32)CC1`, for which the Potency result is “inactive”.
Turning to `Cc1cccc(N2CCN(C(=O)c3ccc(NC(=O)c4nsc5ccccc45)cc3)CC2C)c1` (stereo not given), the Potency result was “inactive”.
In the case of `O=c1c(-c2ccc(O)cc2)coc2cc(O)ccc12` it was “inactive”; in that of `COc1ccc(Cn2c(CO)cnc2SCc2ccc(F)cc2)cc1`, “inactive”.
For `CC(=O)c1ccc(NS(=O)(=O)c2ccc3[nH]c(=O)[nH]c3c2)cc1`, the Potency result is “inactive”.
The same measure for `COC(=O)C1=C(C)NC(C)=C(C(=O)OCC(C)=O)C1c1ccccc1[N+](=O)[O-]` (stereo not given): “inactive”; for `CCN(CC)S(=O)(=O)c1ccc(NC(=O)CCc2c(C)nc3cc(-c4ccc(Cl)cc4)nn3c2C)cc1`: 0.301 µM (active); for `CC(C)(C)C(=O)NCCc1nc2ccccc2n1CCCCOc1ccc(Cl)cc1`: 26.9 µM (active).
In the case of `CCN(CCCNC(=O)c1cc2cc3ccc(C)cc3nc2s1)c1ccccc1` it was “inactive”; in that of `Cc1ccccc1C(=O)Nc1nc(-c2ccc(Br)cc2)ns1`, “inactive”; in that of `Cc1ccccc1OCc1ccc(-c2nc(C#N)c(NCc3cccnc3)o2)o1`, 19 µM (active).
The same measure for `O=C(c1ccc(CS(=O)c2ccccc2Cl)o1)N1CCN(c2cccc(C(F)(F)F)c2)CC1` (stereo not given): 3.38 µM (active).
With `Cc1ccc(N2C(=O)C(CC(=O)Nc3ccccc3)N(CCC3=CCCCC3)C2=O)cc1` (stereo not given), the Potency entry was “inactive”.
The same measure for `O=C(C=Cc1ccc(CN(CCO)CCc2c[nH]c3ccccc23)cc1)NO`: “inactive”; for `CCOc1ccc(-n2c(/C=C/c3cccc(F)c3)nc3cc(OC)c(OC)cc3c2=O)cc1`: “inactive”.
In the case of `O=C(C=Cc1cccc(S(=O)(=O)Nc2ccccc2)c1)NO` it was “inactive”.
The same measure for `COc1ccccc1NC(=O)CN1C(=O)C(C)(C)c2ccccc21`: “inactive”; for `CO[C@H]1C=CC=C(C)C(=O)NC2=CC(=O)C(NCCN(C)C)=C(C[C@@H](C)C[C@H](OC)[C@@H](O)[C@@H](C)C=C(C)[C@@H]1OC(N)=O)C2=O`: “inactive”.
In the case of `O=C(CSc1nccn1Cc1ccco1)Nc1cc(C(F)(F)F)ccc1Cl`, the Potency entry was “inactive”.
The same measure for `COC(=O)c1c(C)oc2ccc(N(C(=O)c3ccncc3)S(=O)(=O)c3ccc(OC)cc3)cc12`: 3.79 µM (active).
The same measure for `CCn1cc(C(=O)N2CCN(c3ccc(C)cc3)C(C)C2)c(=O)c2cc(S(=O)(=O)N3CCCC3)ccc21` (stereo not given): “inactive”; for `CCOC(=O)c1ccc(C#Cc2ccc3c(c2)C(C)(C)CCS3)nc1`: “inactive”.
In the case of `CCCCc1nc2cc(C=CC(=O)NO)ccc2n1CCN(CC)CC` it was “inactive”; in that of `Cc1ccc(S(=O)(=O)n2nc(-c3ccccc3)nc2NCc2ccccc2Cl)cc1`, “inactive”; in that of `CN(C)c1ccc(C(=O)NCCCCCCC(=O)NO)cc1`, “inactive”.
As for `Cc1cccc(NC(=O)c2c(NC(=O)C(F)(F)F)sc3c2CCCCC3)c1`, the Potency was 2.39 µM (active).
The same measure for `Cc1cccc(C2C=C(c3ccc(F)cc3)Nc3nc4ccccc4n32)c1` (stereo not given): “inactive”; for `Cc1[nH]c2ccccc2c1CCNCc1ccc(C=CC(=O)NO)cc1`: “inactive”; for `CCc1ccccc1-n1c(SCC(=O)Nc2ccc(C)cc2)nc2n[nH]c(C)c2c1=N`: 13.5 µM (active).
The same measure for `O=C(CCCCCCC(=O)Nc1ccccc1)NO`: “inactive”; for `Cc1cc(SCC(=O)Nc2nsc(-c3ccc(C(C)(C)C)cc3)n2)nc2ccccc12`: “inactive”; for `O=C(NCc1cccc(Cl)c1)C1CCCN(c2nn3cc(-c4ccc(F)cc4)nc3s2)C1` (stereo not given): 12 µM (active).
The same measure for `COCCn1c2c([n+](Cc3cnccn3)c1C)C(=O)c1ccccc1C2=O`: 0.0953 µM (active).
